Measured values published in PubChem BioAssay (NCI).
The panel holds about 83,000 compounds, 20% with a hit somewhere; the sample as a whole holds those more often.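 For each line, cells grew in 96-well plates with the test compound present at a single concentration for 48 hours.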 Values without a mark were called inactive. Activity calls are given as the source filed them. Rule for the calls: active = growth percent below 10; inactive = the rest.

test system: MDA-MB-468 breast; assay: NCI-60 one-dose screen, 48 h (100 = growth as untreated, 0 = no growth, -100 = all killed); conditions: 10 µM unless noted

| Structure (SMILES) | growth |
| --- | --- |
| Nc1cc(-c2ccc(Cl)cc2)nn1-c1nc(-c2ccc(Br)cc2)cs1 | 99.4% |
| O=C(OCc1ccc2c(Cl)cc(Cl)c(O)c2n1)N1CCN(C(=O)c2cc3cc(F)ccc3[nH]2)CC1 | -5.15% (active) |
| COc1cc2c(cc1OC)-c1ccc3cc4c(cc3c1N(CCCN(C)C)C2)OCO4 | 22.3% |
| C=CC1CN2CCC1CC2C(O)c1ccnc2ccc(OC)cc12 (stereo not given) | 102% |
| CCOC(=O)Nc1ccc2c(c1)C(=O)N(CC)c1ccccc1O2 | -3.61% (active) |
| COc1ccc(CN2CCc3c(Cl)nc(N)nc3C2=O)c(OC)c1 | 12% [100 µM] |
| COc1ccc(C2OC(N)=C(O)C2=O)cc1OC (stereo not given) | 109% |
| COc1ccc(-c2nc(-c3nc4ccc(C)cc4[nH]3)cc3c2[nH]c2ccccc23)cc1 | 48.8% |
| CN1CCN(c2ccc(Nc3nc(NCCCNS(=O)(=O)c4ccc(C(F)(F)F)cc4)c4sccc4n3)cc2)CC1 | -80.9% (active) |
| N#Cc1ccc(O)c(C2=NCC(c3ccccc3)O2)c1 (stereo not given) | 32.3% |
| COc1ccc2sc3c(NCCCN(C)C)nc4ccccc4c3c(=O)c2c1 | 36.2% |
| Cn1c2c(Cl)c(Cl)ccc2c2c(C#N)c[nH]c(=O)c21 | 111% |
| O=C(O)Cc1ccc(O)c(O)c1 | 86% |
| CCN(CC)CCOC(=O)c1cc(OCc2ccccc2)c(OCc2ccccc2)c(OCc2ccccc2)c1 | 44% |
| COc1ccc(/C=N\Nc2ccc([N+](=O)[O-])cn2)cc1OC | 79.1% |
| O=c1ccc(=O)n(-c2nc(-c3ccc([N+](=O)[O-])cc3)cs2)[nH]1 | 99.3% |
| CN1C(=O)/C(=C/c2ccc(C(=O)Nc3ncc(Cc4ccc(Cl)cc4)s3)cc2)SC1=S | 25.2% |
| COc1ccc(C(=O)C(C#N)c2cc(OC)c(OC)c(OC)c2)cc1 (stereo not given) | 102% |
| c1ccc2c(NCCCN3CCOCC3)c3oc4ccccc4c3nc2c1 | -53.6% (active) |
| c1ccc(Cc2ccccc2)cc1 | 92.9% |

| Structure (SMILES) | growth |
| --- | --- |
| O=C(NNC(=O)c1cccc(Cl)c1)c1ccccc1 | 94.4% |
| COc1cc(Nc2ccnc3ccc(Br)cc23)cc(OC)c1OC | 14.9% |
| CCCCN(CCCC)c1cc(C(=O)CCCCCN)c2ccccc2n1 | 84.5% |
| Oc1ccc(Nc2ncnc3c2sc2ncccc23)cc1 | 21.3% |
| CC(=O)NCCCS(=O)(=O)O | 113% |
| C=CCn1c(SCC(=O)Nc2ccc(C(=O)/C=C/c3ccccc3)cc2)nnc1-c1ccc(OC)c(OC)c1 | 59.5% |
| Cn1cc(-c2nc(-c3c[nH]c4c(Cl)nccc34)cs2)c2cc(Br)ccc21 | 19.9% |
| CCN(CC)c1ccc(/C=N/NC(=O)c2ccc(S(N)(=O)=O)cc2)c(O)c1 | -0.911% (active) |
| O=C1NC(=O)C(CC(=O)n2c(-c3ccccc3)nc3ccccc32)C(=O)N1 | 98.3% |
| O=C(OCc1ccc2cccc(O)c2n1)N1CCN(C(=O)c2cc3cc(F)ccc3[nH]2)CC1 | -59.2% (active) |
| CCCCC1COc2cccc3c(SCC(=O)N(C)c4cccc(Cl)c4)cc[n+]1c23 (stereo not given) | 104% |
| CN(C)CCN(Cc1ccccc1)c1ccccc1 | 103% |
| Cc1ccc(-n2cc(/C=N/NC(=O)c3nc(N)n[nH]3)c(-c3ccc(S(C)(=O)=O)cc3)n2)cc1 | 105% |
| CC(C)=CCC[C@](C)(O)[C@H]1CC[C@]2(C)[C@@H]1CC[C@@H]1[C@@]3(C)CC[C@H](N)C(C)(C)[C@@H]3CC[C@]12C | 62% |
| C#Cc1nc(C2=C(C)/C(=N/OCc3ccccc3)CC2)cs1 | 54.5% |
| CCCCCCNC(=O)Oc1ccc(/C(=C(\C)c2ccc(Cl)cc2)c2ccc(OCCN(CC)CC)cc2)cc1 | 52.4% |
| CCOC(=O)C1=C(N)Oc2c(sc3c(C)cccc23)C1c1ccc(Cl)cc1 (stereo not given) | -2.2% (active) |
| COc1ccc2[nH]cc(-c3nc(-c4cn(C)c5ccncc45)cs3)c2c1 | 102% |
| CN1CCN(Cc2ccc(NC(=O)c3cncc(C#Cc4c(N)ncc5ccc(F)cc45)c3)cc2C(F)(F)F)CC1 | 54.3% |
| Oc1ccc(-c2nn(-c3ccccc3)cc2-c2nc3ccccc3s2)cc1 | 90.1% |
